Several values for one entry are separate records, joined by “and”; a condition that tells them apart may be missing. Identical values can stand only once. Activity calls are given as the source filed them. How the source made its calls: active means hit-call score of the fitted dose curve at least 0.9, where 1 is the maximum; inactive means score below 0.9.
Key:
[1] = BSK_hDFCGF_SRB: Viability Assessment in the BioMAP Diversity Plus: hDFCGF Assay (AID 2283061); conditions: primary human foreskin fibroblasts;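 further: cells exposed to compound for 24 h before the read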
Outline: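 Human foreskin primary fibroblasts were treated with compound and assessed 24 h after dosing. Total protein was measured by sulforhodamine B staining (0.1% SRB after 10% TCA fixation, 560 nm read) as a cytotoxicity marker, with bidirectional fitting against DMSO baseline.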

[2] = read-out: TIMP metallopeptidase inhibitor 1 (TIMP1), TIMP1 (gene 7076); assay: BSK_hDFCGF_TIMP1: BioMAP Diversity Plus: hDFCGF Assay for TIMP metallopeptidase inhibitor 1 (TIMP1) Biomarker Activity (AID 2283062); conditions: primary human foreskin fibroblasts; actives raise or lower the signal
Outline: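 Primary human foreskin fibroblasts in the hDFCGF system were dosed with compound for 24 h, then TIMP-1 was measured by ELISA. Activity was fitted bidirectionally relative to DMSO control; parallel SRB staining assessed cytotoxicity.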

[3] = read-out: Matrix Metallopeptidase 1 (MMP1), MMP1 (gene 4312); assay: BSK_hDFCGF_MMP1: BioMAP Diversity Plus: hDFCGF Assay for Matrix Metallopeptidase 1 (MMP1) Biomarker Activity (AID 2283064); conditions: primary human foreskin fibroblasts; actives raise or lower the signal
Outline: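 ELISA read-out of MMP1 from human foreskin fibroblasts (primary skin cells), 24 h post-dose. Gain or loss of signal was fitted bidirectionally versus DMSO negative control; cytotoxicity was checked by SRB in parallel cultures.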

[4] = read-out: Vascular cell adhesion molecule 1 (VCAM1), VCAM1 (gene 7412); assay: BSK_hDFCGF_VCAM1: BioMAP Diversity Plus: hDFCGF Assay for Vascular cell adhesion molecule 1 (VCAM1) Biomarker Activity (AID 2283065); conditions: primary human foreskin fibroblasts; actives raise or lower the signal;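 on AC50: VCAM-1 protein level quantified by ELISA after 24 h chemical exposure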
Outline: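 Primary human foreskin fibroblasts (hDFCGF system) were dosed with chemical and VCAM-1 was measured by ELISA 24 h later. Bidirectional curve fitting used DMSO as negative control and activity baseline.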

[5] = read-out: Plasminogen activator inhibitor-1 (PAI1), SERPINE1 (gene 5054); assay: BSK_hDFCGF_PAI1: BioMAP Diversity Plus: hDFCGF Assay for Plasminogen activator inhibitor-1 (PAI1) Biomarker Activity (AID 2283066); conditions: primary human foreskin fibroblasts; actives raise or lower the signal
Outline: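 ELISA readout of PAI-1 from primary human skin fibroblast cultures, 24 h after compound addition. Gain or loss of signal was fitted bidirectionally against DMSO baseline.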

[6] = read-out: Intercellular Adhesion Molecule 1 (ICAM1), ICAM1 (gene 3383); assay: BSK_KF3CT_ICAM1: BioMAP Diversity Plus: KF3CT Assay for Intercellular Adhesion Molecule 1 (ICAM1) Biomarker Activity (AID 2283067); conditions: primary human keratinocytes with fibroblasts; actives raise or lower the signal
Outline: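 Human keratinocyte plus foreskin fibroblast primary co-culture was exposed to chemical for 24 h. ICAM-1 was then quantified by ELISA, and the data were fit bidirectionally against DMSO as the negative control and baseline.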

[7] = read-out: Interferon-gamma inducible Protein 10 (IP10), CXCL10 (gene 3627); assay: BSK_KF3CT_IP10: BioMAP Diversity Plus: KF3CT Assay for Interferon-gamma inducible Protein 10 (IP10) Biomarker Activity (AID 2283068); conditions: primary human keratinocytes with fibroblasts; actives raise or lower the signal
Outline: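 In a primary skin co-culture of keratinocytes and fibroblasts, IP-10 is quantified by ELISA at 24 h after dosing. SRB staining of parallel wells monitors overt toxicity. Curves are fitted both directions against DMSO.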

[8] = BSK_KF3CT_SRB: Viability Assessment in the BioMAP Diversity Plus: KF3CT Assay (AID 2283069); conditions: primary human keratinocytes with fibroblasts
Outline: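 SRB read-out at 560 nm (0.1% stain, TCA-fixed cells) gauges overt cytotoxicity in a human skin keratinocyte–fibroblast co-culture 24 h post-dosing. Signal change was fitted bidirectionally relative to DMSO control.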

[9] = read-out: Interleukin-1 alpha (IL1a), IL1A (gene 3552); assay: BSK_KF3CT_IL1a: BioMAP Diversity Plus: KF3CT Assay for Interleukin-1 alpha (IL1a) Biomarker Activity (AID 2283070); conditions: primary human keratinocytes with fibroblasts; actives raise or lower the signal
Outline: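 Primary skin co-culture (keratinocytes, foreskin fibroblasts), 24 h exposure; ELISA for IL-1a; bidirectional curve fit vs DMSO.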

[10] = read-out: TIMP metallopeptidase inhibitor 2 (TIMP2), TIMP2 (gene 7077); assay: BSK_KF3CT_TIMP2: BioMAP Diversity Plus: KF3CT Assay for TIMP metallopeptidase inhibitor 2 (TIMP2) Biomarker Activity (AID 2283071); conditions: primary human keratinocytes with fibroblasts; actives raise or lower the signal
Outline: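 ELISA readout of TIMP-2 in keratinocyte plus foreskin fibroblast co-cultures (human skin primary cells), 24 h post-dose. Gain or loss of signal fitted relative to DMSO.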

[11] = read-out: Transforming growth factor beta 1 (TGFb1), TGFB1 (gene 7040); assay: BSK_KF3CT_TGFb1: BioMAP Diversity Plus: KF3CT Assay for Transforming growth factor beta 1 (TGFb1) Biomarker Activity (AID 2283072); conditions: primary human keratinocytes with fibroblasts; actives raise or lower the signal
Outline: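 Read-out: ELISA for TGF-b1 in keratinocyte/foreskin fibroblast human skin co-culture, 24 h after dosing; bidirectional curve fit vs DMSO baseline; gain or loss of signal scored.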

[12] = read-out: C-C motif chemokine 2 (Homo sapiens) (UniProt P13500); assay: BSK_KF3CT_MCP1: BioMAP Diversity Plus: KF3CT Assay for Monocyte Chemoattractant Protein 1 (MCP1/CCL2) Biomarker Activity (AID 2283073); conditions: primary human keratinocytes with fibroblasts; actives raise or lower the signal
Outline: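 Human keratinocyte plus foreskin fibroblast primary co-culture exposed to chemical for 24 h. MCP-1 levels measured by ELISA. Bidirectional curve fitting relative to DMSO negative control as baseline.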

[13] = read-out: Matrix Metallopeptidase 9 (MMP9), MMP9 (gene 4318); assay: BSK_KF3CT_MMP9: BioMAP Diversity Plus: KF3CT Assay for Matrix Metallopeptidase 9 (MMP9) Biomarker Activity (AID 2283074); conditions: primary human keratinocytes with fibroblasts; actives raise or lower the signal;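 on AC50: MMP9 protein level quantified by ELISA in the co-culture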
Outline: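 ELISA read-out of MMP-9 at 24 h post-dosing in a co-culture of human skin keratinocytes and foreskin fibroblasts. Gain or loss of signal was fitted in both directions against DMSO.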

[14] = read-out: urokinase plasminogen activator (uPA), PLAU (gene 5328); assay: BSK_KF3CT_uPA: BioMAP Diversity Plus: KF3CT Assay for urokinase plasminogen activator (uPA) Biomarker Activity (AID 2283075); conditions: primary human keratinocytes with fibroblasts; actives raise or lower the signal
Outline: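 Skin co-culture (keratinocytes + foreskin fibroblasts), human primary; 24 h post-dose; uPA by ELISA; gain/loss fit vs DMSO baseline.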

[15] = read-out: E-selectin (Homo sapiens) (UniProt P16581); assay: BSK_LPS_Eselectin: BioMAP Diversity Plus: LPS Assay for Eselectin Biomarker Activity (AID 2283077); conditions: primary human HUVEC with PBMC; actives raise or lower the signal
Outline: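 Human umbilical vein endothelial cells co-cultured with peripheral blood mononuclear cells under LPS stimulation; E-selectin measured by ELISA 24 h after chemical dosing. Activity fitted bidirectionally against DMSO as negative control and baseline.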

[16] = read-out: Interleukin-8 (IL8), CXCL8 (gene 3576); assay: BSK_LPS_IL8: BioMAP Diversity Plus: LPS Assay for Interleukin-8 (IL8) Biomarker Activity (AID 2283078); conditions: primary human HUVEC with PBMC; actives raise or lower the signal
Outline: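 Human umbilical vein endothelial cells co-cultured with PBMC were stimulated with LPS; IL-8 levels were measured by ELISA 24 h after chemical dosing. Activity was fitted bidirectionally against DMSO as negative control and baseline.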

[17] = BSK_LPS_SRB: Viability Assessment in the BioMAP Diversity Plus: LPS Assay (AID 2283079); conditions: primary human HUVEC with PBMC;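 further: total protein by sulforhodamine B absorbance as a cytotoxicity measure; measured one day after compound addition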
Outline: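 Human umbilical vein endothelial cells co-cultured with PBMC (LPS system) were dosed for 24 h. Total protein was stained with 0.1% sulforhodamine B after 10% TCA fixation, read at 560 nm, and fitted bidirectionally against DMSO baseline.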

[18] = read-out: Interleukin-1 alpha (IL1a), IL1A (gene 3552); assay: BSK_LPS_IL1a: BioMAP Diversity Plus: LPS Assay for Interleukin-1 alpha (IL1a) Biomarker Activity (AID 2283080); conditions: primary human HUVEC with PBMC; actives raise or lower the signal
Outline: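 Human umbilical vein endothelial cells co-cultured with peripheral blood mononuclear cells were LPS-stimulated and exposed to test chemicals for 24 h. IL-1 alpha was quantified by ELISA, with bidirectional curve fitting against DMSO as the negative control and baseline.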

CD40, CD40 (gene 958) = assay: BSK_LPS_CD40: BioMAP Diversity Plus: LPS Assay for CD40 Biomarker Activity (AID 2283076); conditions: primary human HUVEC with PBMC; actives raise or lower the signal
Outline: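 Primary human umbilical vein endothelial cells co-cultured with peripheral blood mononuclear cells, LPS-stimulated, were dosed with chemical and read 24 h later. CD40 levels were measured by ELISA and fitted bidirectionally against DMSO as negative control and baseline.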

Measured: AC50

E-selectin (Homo sapiens), sequence (P16581 whole entry, looked up): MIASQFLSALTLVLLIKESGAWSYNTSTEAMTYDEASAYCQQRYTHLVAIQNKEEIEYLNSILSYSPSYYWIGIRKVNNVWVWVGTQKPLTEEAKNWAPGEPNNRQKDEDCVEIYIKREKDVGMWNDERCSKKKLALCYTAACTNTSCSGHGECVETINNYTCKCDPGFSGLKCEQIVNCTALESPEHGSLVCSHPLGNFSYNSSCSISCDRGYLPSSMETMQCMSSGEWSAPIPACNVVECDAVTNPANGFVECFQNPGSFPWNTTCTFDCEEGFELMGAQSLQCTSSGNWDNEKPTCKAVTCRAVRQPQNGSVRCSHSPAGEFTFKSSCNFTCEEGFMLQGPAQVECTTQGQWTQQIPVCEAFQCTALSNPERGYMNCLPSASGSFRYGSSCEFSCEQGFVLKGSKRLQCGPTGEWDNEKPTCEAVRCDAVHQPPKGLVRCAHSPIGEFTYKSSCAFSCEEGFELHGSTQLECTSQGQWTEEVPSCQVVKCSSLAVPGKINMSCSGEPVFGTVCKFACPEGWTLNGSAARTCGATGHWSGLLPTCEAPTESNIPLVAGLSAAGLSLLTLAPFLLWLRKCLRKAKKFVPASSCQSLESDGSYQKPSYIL

CNC[C@H](O)c1cccc(O)c1
active: [12] 0.0741 µM
not listed: CD40, CD40 (gene 958)
inactive: all other assays above

Cc1cc(C2(c3cc(C)c(O)cc3C)OS(=O)(=O)c3ccccc32)c(C)cc1O
active: [5] 20 µM and 4.95 µM
not listed: [11] | CD40, CD40 (gene 958)
inactive: all other assays above

O=[N+]([O-])c1cc(C(F)(F)F)ccc1Cl
not listed: CD40, CD40 (gene 958)
inactive: all other assays above

CCCCCCCCC=O
not listed: CD40, CD40 (gene 958)
inactive: all other assays above

O=P(c1ccccc1)(c1ccccc1)c1ccccc1
not listed: CD40, CD40 (gene 958)
inactive: all other assays above

COc1cc(C=O)ccc1OC(=O)C(C)C
not listed: [11] | CD40, CD40 (gene 958)
inactive: all other assays above

NCCNCCN
not listed: [11] | CD40, CD40 (gene 958)
inactive: all other assays above

CCCCC(CC)COC(=O)/C=C\C(=O)OCC(CC)CCCC (stereo not given)
active: [5] 7.23 µM
not listed: CD40, CD40 (gene 958)
inactive: all other assays above

OC[C@H]1O[C@H](O[C@]2(CCl)O[C@H](CCl)[C@@H](O)[C@@H]2O)[C@H](O)[C@@H](O)[C@H]1Cl
not listed: [11]
inactive: all other assays above

CCn1c2ccccc2c2cc(N)ccc21
active: [4] 0.855 µM | [10] 1.49 µM | [18] 0.653 µM
not listed: CD40, CD40 (gene 958)
inactive: all other assays above

CC1CCC(C(C)CS)CC1S (stereo not given)
active: [1] 7.28 µM | [2] 6.08 µM | [3] 9.03 µM | [4] 2.78 µM | [6] 35.5 µM | [7] 20 µM | [8] 13.8 µM | [9] 30.2 µM | [10] 5.83 µM | [11] 7.37 µM | [12] 20 µM | [13] 24 µM | [14] 33.7 µM | [15] 34.6 µM | [17] 29.4 µM | [18] 36.3 µM
inactive: [5] | [16]

CCC(=O)OCc1ccccc1
not listed: [11] | CD40, CD40 (gene 958)
inactive: all other assays above

CC(C)Oc1ccccc1O
not listed: CD40, CD40 (gene 958)
inactive: all other assays above
